A short description of test [1]: qHTS assay to identify small molecule antagonists of the glucocorticoid receptor (GR) signaling pathway - cell viability counter screen (AID 720693; note: nearly all actives have a fitted effect of over 55% in size). (Quantitative high-throughput screening tests each substance at several concentrations.)
Test [2] in a line: qHTS assay for identifying genotoxic compounds that show differential cytotoxicity against isogenic chicken DT40 cell lines with known DNA damage response pathways - wild type cell line (AID 743012). Note: nearly all actives have a fitted effect of over 60% in size. The essentials: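 Endpoint: CellTiter-Glo luminescence, 30 min RT. Cells: wild type DT40, 300/well. Exposure: compounds in DMSO, 40 h, 37 C/5% CO2, after ~0.5 h pre-incubation.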

Test [3] in a line: qHTS assay to identify small molecule antagonists of the androgen receptor (AR) signaling pathway - cell viability counter screen (AID 743033; note: nearly all actives have a fitted effect of over 45% in size).
Test [4] is described as follows: qHTS assay to identify small molecule antagonists of the androgen receptor (AR) signaling pathway using the MDA cell line - cell viability counter screen (AID 743041; note: nearly all actives have a fitted effect of over 45% in size). The method in brief: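 In this qHTS counter assay, fluorescence intensity after CellTiter-Fluor addition indicated viability of MDA-kb2 AR-luc cells given compounds and R1881 for 16 h at 37C.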
The nature of test [5]: qHTS assay to identify small molecule antagonists of the thyroid receptor (TR) signaling pathway - cell viability counter screen (AID 743064). Note: nearly all actives have a fitted effect of over 50% in size. The essentials:
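Fluorescence from CellTiter-Fluor, added after 23.5 h exposure at 37 °C, reported viability of GH3.TRE-Luc cells co-treated with compound and 1 nM T3. Measured in the same wells as the luciferase TR readout.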

Test [6] in a line: qHTS assay to identify small molecule antagonists of the thyroid receptor (TR) signaling pathway (AID 743065). Note: series mostly up to about 70 µM; nearly all actives have a fitted effect of over 55% in size. The essentials: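 GH3.TRE-Luc rat pituitary cells carrying two TR response elements driving luciferase were plated for 4 h, given compound plus 1 nM T3 (final), and incubated 23.5 h at 37 C. ONE-Glo luminescence measured reporter inhibition; CellTiter-Fluor fluorescence tracked cytotoxicity.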

Test [7] concerns thyroid hormone receptor (rat, GH3 cells). Put plainly: qHTS assay to identify small molecule agonists of the thyroid receptor (TR) signaling pathway (AID 743066; calls by dose curve).
Test [8] in a line: qHTS assay to identify small molecule antagonists of the estrogen receptor alpha (ER-alpha) signaling pathway - cell viability counter screen (AID 743074; calls by dose curve;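 note: HEK293 cells carrying ER-alpha-UAS-bla reporter stimulated with 17beta-estradiol; nearly all actives have a fitted effect of over 45% in size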).
A short description of test [9]: qHTS assay to identify small molecule antagonists of the estrogen receptor alpha (ER-alpha) signaling pathway using the BG1 cell line - cell viability counter screen (AID 743081).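 Note: compound given together with 17beta-estradiol as the ER stimulus; series mostly up to about 70 µM; nearly all actives have a fitted effect of over 45% in size.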
The next test addresses Aromatase (Homo sapiens) (UniProt P11511). Put plainly: qHTS assay to identify aromatase inhibitors (AID 743083). Note: series mostly up to about 70 µM; nearly all actives have a fitted effect of over 55% in size.
Test [10] is described as follows: qHTS assay for identifying genotoxic compounds that show differential cytotoxicity against isogenic chicken DT40 cell lines with known DNA damage response pathways - Rev3 mutant cell line (AID 743014). Note: nearly all actives have a fitted effect of over 55% in size. Note: potency is the fitted concentration of half-maximal effect.
Test [11] in a line: qHTS assay for identifying genotoxic compounds that show differential cytotoxicity against isogenic chicken DT40 cell lines with known DNA damage response pathways - Rad54/Ku70 mutant cell line (AID 743015). Note: nearly all actives have a fitted effect of over 60% in size. Note: potency is the fitted concentration of half-maximal effect.
Test [12] deals with Androgen receptor (Homo sapiens) (UniProt P10275). Put plainly: qHTS assay to identify small molecule antagonists of the androgen receptor (AR) signaling pathway (AID 743035; active = well fitted inhibition curve with a large enough effect in the signal ratio in the repeat runs, not every such curve was filed as active; the % refers to the signal ratio). The essentials:
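R1881 agonist challenge of a HEK293 UAS-beta-lactamase AR reporter line in the presence of compound (16 h, 37C); signal taken as FRET fluorescence after 2 h with LiveBLAzer B/G substrate at room temperature.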

Test [13] shares this target. Nature of the test: qHTS assay to identify small molecule agonists of the androgen receptor (AR) signaling pathway using the MDA cell line (AID 743040; note: nearly all actives have a fitted effect of over 20% in size). The method in brief: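 Cell-based luciferase reporter: MDA-kb2, MMTV promoter (AR + GR response elements). 16 h compound exposure at 37C; ONE-Glo, 30 min RT, luminescence.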
Test [14] has the same target. Put plainly: qHTS assay to identify small molecule antagonists of the androgen receptor (AR) signaling pathway using the MDA cell line (AID 743042; note: nearly all actives have a fitted effect of over 55% in size). The method in brief:
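MDA-kb2 cells (human breast carcinoma, stably carrying an MMTV-luciferase reporter responsive to AR and GR) were plated at 3,000 cells/well and preincubated 5 hr at 37C, then given compound plus R1881 agonist for 16 h. ONE-Glo luminescence was read.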

The target of test [15] is Estrogen receptor (Homo sapiens) (UniProt P03372). Nature of the test: qHTS assay to identify small molecule antagonists of the estrogen receptor alpha (ER-alpha) signaling pathway (AID 743069; active = well fitted curve in the direction sought with a large enough effect in the signal ratio in the repeat runs, not every such curve was filed as active; the % refers to the signal ratio). The method in brief: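 A 17beta-estradiol challenge was applied right after compound transfer to ER-alpha-UAS-bla HEK293 cells previously kept in charcoal-stripped serum. Plates stood 18 hr at 37C and 5% CO2; fluorescence was read following 2 hr FRET substrate loading at room temperature.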
Chain of Estrogen receptor (Homo sapiens) (P03372 whole entry, looked up): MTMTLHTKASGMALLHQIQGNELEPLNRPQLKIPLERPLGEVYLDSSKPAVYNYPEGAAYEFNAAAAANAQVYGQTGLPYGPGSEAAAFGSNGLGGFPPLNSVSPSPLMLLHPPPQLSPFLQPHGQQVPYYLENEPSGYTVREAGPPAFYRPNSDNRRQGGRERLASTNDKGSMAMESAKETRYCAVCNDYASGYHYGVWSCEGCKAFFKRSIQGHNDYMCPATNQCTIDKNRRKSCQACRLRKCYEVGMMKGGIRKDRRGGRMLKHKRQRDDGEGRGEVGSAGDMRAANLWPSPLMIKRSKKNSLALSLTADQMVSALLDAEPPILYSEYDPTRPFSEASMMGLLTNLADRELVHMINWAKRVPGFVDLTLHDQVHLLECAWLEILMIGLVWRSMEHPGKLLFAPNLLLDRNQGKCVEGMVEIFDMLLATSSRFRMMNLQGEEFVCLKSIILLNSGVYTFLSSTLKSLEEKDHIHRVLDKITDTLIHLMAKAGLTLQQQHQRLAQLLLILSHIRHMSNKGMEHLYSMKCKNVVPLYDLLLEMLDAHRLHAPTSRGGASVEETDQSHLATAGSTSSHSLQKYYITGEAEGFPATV

The target is the same in test [16]. Put plainly: qHTS assay to identify small molecule agonists of the estrogen receptor alpha (ER-alpha) signaling pathway (AID 743075; calls by dose curve;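 note: HEK293 GripTite cells with ER-alpha and UAS-driven beta-lactamase reporter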).
The target is the same in test [17]. Put plainly: qHTS assay to identify small molecule agonists of the estrogen receptor alpha (ER-alpha) signaling pathway using the BG1 cell line (AID 743079). Note: nearly all actives have a fitted effect of over 20% in size.
Test [18] is described as follows: qHTS assay to identify small molecule antagonists of the estrogen receptor alpha (ER-alpha) signaling pathway using the BG1 cell line (AID 743080; calls by dose curve;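 note: BG1 cells stimulated with 17beta-estradiol alongside compound; series mostly up to about 70 µM; nearly all actives have a fitted effect of over 25% in size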). The essentials:
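BG1-Luc-4E2 cells (endogenous full-length ER-alpha, 4xERE luciferase) hormone-starved 5 days in charcoal-stripped FBS, plated 4,000/well for 24 h, then compound plus 17beta-estradiol for 21.5 h at 37 C; ONE-Glo luminescence read.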

For test [19], the target named is Androgen receptor (Homo sapiens) (UniProt P10275). Put plainly: qHTS assay to identify small molecule agonists of the androgen receptor (AR) signaling pathway (AID 743036; active = well fitted activation curve with a large enough effect in the signal ratio in the repeat runs, with a control signal flat, not every such curve was filed as active; the % refers to the signal ratio). The essentials: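 Fluorescence from a beta-lactamase FRET substrate served as read-out in AR-UAS-bla GripTite HEK293 cells. Cells were treated with DMSO-dissolved compounds for 16 h at 37C, then with LiveBLAzer B/G substrate for 2 h at room temperature.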
Chain of Androgen receptor (Homo sapiens) (P10275 whole entry, looked up): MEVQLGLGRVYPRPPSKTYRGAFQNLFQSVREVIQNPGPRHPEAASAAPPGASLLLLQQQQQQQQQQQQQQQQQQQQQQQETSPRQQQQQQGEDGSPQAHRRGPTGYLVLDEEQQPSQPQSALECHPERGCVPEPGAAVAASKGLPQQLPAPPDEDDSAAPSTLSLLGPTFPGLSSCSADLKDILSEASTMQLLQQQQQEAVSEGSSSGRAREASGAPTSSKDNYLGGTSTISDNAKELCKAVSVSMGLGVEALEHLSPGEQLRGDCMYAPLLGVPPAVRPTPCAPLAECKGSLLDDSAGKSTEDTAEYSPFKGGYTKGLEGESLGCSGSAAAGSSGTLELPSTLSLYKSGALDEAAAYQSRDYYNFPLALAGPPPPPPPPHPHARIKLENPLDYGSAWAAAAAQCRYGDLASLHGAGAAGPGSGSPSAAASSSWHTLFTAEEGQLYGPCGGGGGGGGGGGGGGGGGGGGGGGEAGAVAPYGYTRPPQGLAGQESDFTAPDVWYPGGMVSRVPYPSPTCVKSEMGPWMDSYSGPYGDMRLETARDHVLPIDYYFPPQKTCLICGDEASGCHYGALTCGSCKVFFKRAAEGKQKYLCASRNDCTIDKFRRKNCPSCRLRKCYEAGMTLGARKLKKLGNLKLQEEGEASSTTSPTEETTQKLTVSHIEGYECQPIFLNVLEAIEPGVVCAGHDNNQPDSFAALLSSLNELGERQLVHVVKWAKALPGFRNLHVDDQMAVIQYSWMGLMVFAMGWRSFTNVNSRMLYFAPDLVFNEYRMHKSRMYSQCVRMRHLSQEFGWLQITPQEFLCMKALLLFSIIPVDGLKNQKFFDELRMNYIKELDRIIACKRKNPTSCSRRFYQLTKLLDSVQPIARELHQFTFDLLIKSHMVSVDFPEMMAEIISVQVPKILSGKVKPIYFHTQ

The text below walks through data of PubChem BioAssay (Tox21).

Values without a mark were called inactive. Results filed as inconclusive are left out. Active and inactive are the calls of the source. Unless noted, calls come from the whole dose curve; as a rule, active = well fitted curve in the direction sought with a large enough effect in the repeat runs; inconclusive = weak or mixed curves; inactive = no such curve, though single readings can be large; an effect the other way counts as inactive or inconclusive.
% is set by controls: 0 for no effect and ±100 for the full control effect.

Chain of Aromatase (Homo sapiens) (P11511 whole entry, looked up): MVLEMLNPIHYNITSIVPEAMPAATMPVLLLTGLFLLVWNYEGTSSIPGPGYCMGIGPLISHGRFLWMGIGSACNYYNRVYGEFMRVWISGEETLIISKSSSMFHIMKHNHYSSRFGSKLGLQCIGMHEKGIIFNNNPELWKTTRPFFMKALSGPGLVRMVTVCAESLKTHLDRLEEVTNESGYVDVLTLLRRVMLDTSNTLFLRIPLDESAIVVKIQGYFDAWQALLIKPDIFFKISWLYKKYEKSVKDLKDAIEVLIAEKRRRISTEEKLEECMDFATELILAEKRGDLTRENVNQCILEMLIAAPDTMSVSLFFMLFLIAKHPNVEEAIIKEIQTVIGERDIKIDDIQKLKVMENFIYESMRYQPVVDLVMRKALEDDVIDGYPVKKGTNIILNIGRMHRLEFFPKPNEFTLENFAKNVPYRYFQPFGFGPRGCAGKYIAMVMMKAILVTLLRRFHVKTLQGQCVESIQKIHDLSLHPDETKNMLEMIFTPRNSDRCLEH

For the compound `CCC(=O)OCCC(C)CCC=C(C)C` (centres undefined), the Potency result in [1], in test [2], in [5], in [6], in test [7] and in test [8] was “inactive” in each case. The result (in [3]; in test [4]; in test [9]; with Aromatase (Homo sapiens)) was inactive.
On to `Nc1cc(S(=O)(=O)O)ccc1S(=O)(=O)O`, for which the Potency result in test [1], in [10], in test [11], in [6], in test [7] and in test [8] was “inactive” in each case. Also, the compound was classed as inactive (in [4]; in test [9]; in the test with Aromatase (Homo sapiens)).
As to `Cc1ncc([N+](=O)[O-])n1CC(O)CCl` (centres undefined), the Potency result in test [1], in test [10], in [11], in test [12], in test [5] and in test [6] was “inactive” throughout. The Potency entry in test [7] and in [8] was “inactive” each time. For the same compound, the compound was called inactive (in test [3]; in [13]; in test [4]; in test [14]; in test [9]; with Aromatase (Homo sapiens)).
For `CCCCC/C=C/CC(=O)OC`, the Potency entry in test [1], in [2], in test [6] and in [8] was “inactive” in each case. The compound was classed as inactive (in test [3]; in test [4]; in [9]; in the test with Aromatase (Homo sapiens)).
For the compound `CC(C)(c1ccc(Oc2ccc3c(c2)C(=O)OC3=O)cc1)c1ccc(Oc2ccc3c(c2)C(=O)OC3=O)cc1`, the Potency entry in [1], in test [10], in test [11], in [5], in test [6] and in test [7] was “inactive” in each case. Also, the Potency result in test [15], in test [8], in [16] and in test [17] was “inactive” in each case. Also, the result (in [4]; in test [18]; in test [9]; with Aromatase (Homo sapiens)) was inactive.
In the case of `C=CCCCCCCCCCCC`, the viability change, negative = cytotoxic was 4.18% [at 7.04 µM] in test [1] and -1.53% [at 8.47 µM] in [4]. Further, the activity, negative = cytotoxicity in test [10] was 4.5% [at 8.53 µM]. The activity change, negative = cytotoxicity in test [11] is -12.6% [at 8.55 µM]; in test [3], -0.32% [at 7.04 µM]; in test [9] it was 2.93% [at 8.47 µM]. For the same compound, the activity change, negative = inhibition in [12] was -3.92% [at 7.04 µM]; in test [14] it was 17.6% [at 8.47 µM]; in test [18], -1.81% [at 8.47 µM]. Besides, the activation in [19] is -0.154% [at 6.9 µM]; in test [7] it was -1.31% [at 8.08 µM]; in [16], -3.33% [at 6.71 µM]; in [17], -5.04% [at 8.47 µM]. Also, the activity change in [13] was 4.86% [at 8.47 µM]. In addition, the activity change, negative = cytotoxic in test [5] is -6.91% [at 8.44 µM]. In addition, the figures for the activity, negative = inhibition (in test [6]; in test [15]; with Aromatase (Homo sapiens)) were 8.56% [at 8.44 µM], -5.51% [at 6.71 µM] and 6.54% [at 8.47 µM], respectively.
For `CCC1Nc2cc(Cl)c(S(N)(=O)=O)cc2S(=O)(=O)N1` (centres undefined), the Potency result in test [1], in test [10], in [11], in [5], in test [6] and in test [7] was “inactive” each time. In addition, the Potency result in test [8] is “inactive”. Further, the outcome (in test [3]; in [4]; with Aromatase (Homo sapiens)) was inactive.
For the compound `CC(C)C(=O)c1ccccc1`, the Potency result in [1], in test [10], in [11], in test [5], in test [7] and in [15] was “inactive” throughout. The Potency entry in test [8], in test [16] and in [17] was “inactive” in each case. In addition, the outcome (in test [4]; in [18]; in test [9]; in the test with Aromatase (Homo sapiens)) was inactive.
For `CC(C)CCC(=O)CCC(C)C`, the Potency entry in [1], in [5], in test [7], in [15], in [16] and in test [17] was “inactive” in each case. Also, the Potency in test [10] is 68.6 µM (active); in test [11], 61.1 µM (active). The call (in test [3]; in test [4]; in test [18]; in [9]; with Aromatase (Homo sapiens)) was inactive.
